15 molecules from PubChem BioAssay (NCI) can be followed below.

Some test systems named below: HCT-15 colon; HT29 colon; SNB-75 CNS; SNB-19 CNS; U251 CNS; PC-3 prostate; SK-MEL-5 melanoma; LOX IMVI melanoma; SK-MEL-28 melanoma; UACC-62 melanoma.
Common to all, as to assay: NCI-60 one-dose screen, 48 h (100 = growth as untreated, 0 = no growth, -100 = all killed)
Conditions in all cases: 10 µM

The panel holds about 83,000 compounds, 20% with a hit somewhere; the sample as a whole holds those more often.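 Growth was measured after 48 h exposure to one concentration of compound in 96-well plates. Values under 10 count as active.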 Unmarked numbers belong to inactive results. Calls of active or inactive are those of the source.

With `O=C1/C(=C/c2ccc3c(c2)OCO3)SC(=S)N1C1c2ccccc2Oc2ccccc21`, the growth with HCT-15 colon was 93%; in the assay on HT29 colon, 117%; with SNB-75 CNS it was 89.2%; with SNB-19 CNS it was 96.8%; with U251 CNS, 113%; with PC-3 prostate, 93.1%. The growth is 97.2% in the assay on SK-MEL-5 melanoma, 89.1% in the assay with LOX IMVI melanoma and 96.3% in the assay with SK-MEL-28 melanoma.
`NS(=O)(=O)c1ccc(Br)cc1`: the growth in the assay on HCT-15 colon is 94.8%; in the assay on HT29 colon it was 91.8%; with SNB-75 CNS it was 93.2%; with SNB-19 CNS, 96.9%; in the assay with U251 CNS, 102%; in the assay with PC-3 prostate it was 75.6%. The growth was 104% in the assay on SK-MEL-5 melanoma, 98.5% with LOX IMVI melanoma and 104% in the assay on SK-MEL-28 melanoma.
In the case of `CCCCC1(O)CCCCC1`, the growth in the assay with HCT-15 colon is 110%; with HT29 colon, 98.5%; in the assay with SNB-75 CNS, 105%; in the assay with SNB-19 CNS it was 106%; in the assay with U251 CNS, 99.1%; in the assay on PC-3 prostate, 103%. Further, the growth in the assay on SK-MEL-5 melanoma was 105%; with UACC-62 melanoma, 102%; with SK-MEL-28 melanoma, 106%.
Take `Nc1ncc(-c2cnn(C3CCNCC3)c2)cc1-c1nc2ccccc2o1`: the growth was 12.4% with HCT-15 colon; -4.71% (active) in the assay on HT29 colon; 13.2% in the assay on SNB-75 CNS; 35.8% with SNB-19 CNS; 13.1% in the assay on U251 CNS; 26.9% with SK-MEL-5 melanoma. The values for the growth in the assay on UACC-62 melanoma, with LOX IMVI melanoma and with SK-MEL-28 melanoma were -67.1% (active), -80.6% (active) and -86.8% (active), respectively.
`CC(C)(C)OC(=O)CN1CCc2c(sc3ncnc(N/N=C/c4cccc5ccccc45)c23)C1`: the growth in the assay on HCT-15 colon is 16.7%; in the assay on HT29 colon, 45%; with SNB-75 CNS it was 46%; in the assay with SNB-19 CNS, 53.7%; with U251 CNS, 45.7%; in the assay with SK-MEL-5 melanoma it was 11.1%. Further, the growth with UACC-62 melanoma is 6.64% (active); with LOX IMVI melanoma it was 26.2%; with SK-MEL-28 melanoma it was 50.1%.
As to `CCn1cc(C(=O)O)c(=O)c2cc(F)c(N3CCNCC3)cc21`, the growth with HCT-15 colon is 102%; in the assay with HT29 colon it was 109%; in the assay with SNB-75 CNS it was 98.2%; in the assay with SNB-19 CNS it was 101%; in the assay on U251 CNS, 101%; with PC-3 prostate it was 102%. For the same molecule, the values for the growth in the assay on SK-MEL-5 melanoma, in the assay with LOX IMVI melanoma and in the assay with SK-MEL-28 melanoma were 99.3%, 98.7% and 115%, respectively.
As to `CCN(CC)CCNc1ccc(C)c2sc3cc(Cl)ccc3c(=O)c12`, the growth in the assay with HCT-15 colon was 26.6%; in the assay on HT29 colon it was -25% (active); in the assay with SNB-75 CNS, 59.8%; in the assay on SNB-19 CNS, 47%; with U251 CNS, 16.5%; in the assay on PC-3 prostate it was 34.9%. The growth with SK-MEL-5 melanoma was 14.1%; with UACC-62 melanoma, -67% (active); with SK-MEL-28 melanoma, -59.3% (active).
As to `Cc1cc(SC#N)cc(C(C)(C)C)c1O`, the growth in the assay on HCT-15 colon was 103%; in the assay with HT29 colon, 91.4%; in the assay on SNB-75 CNS, 92.4%; with SNB-19 CNS it was 113%; in the assay with U251 CNS it was 91.4%; in the assay on PC-3 prostate it was 66.8%. In addition, the growth is 101% in the assay with SK-MEL-5 melanoma, 100% with LOX IMVI melanoma and 105% in the assay with SK-MEL-28 melanoma.
Consider `Nc1cc(-c2ccncc2)c[nH]c1=O`, for which the growth in the assay on HCT-15 colon was 103%; in the assay with HT29 colon it was 103%; with SNB-75 CNS, 76.6%; in the assay with SNB-19 CNS, 111%; in the assay on U251 CNS it was 103%; with PC-3 prostate, 89.1%. Moreover, the growth was 106% in the assay on SK-MEL-5 melanoma, 109% with UACC-62 melanoma and 105% in the assay with SK-MEL-28 melanoma.
On to `COc1nc2c(c(=O)n1C)CN(c1ccccc1)C(=O)C(C)N2` (stereo not given), for which the growth in the assay on HCT-15 colon is 101%; in the assay with HT29 colon, 99.9%; in the assay with SNB-75 CNS, 77.4%; with SNB-19 CNS, 96.7%; in the assay on U251 CNS it was 99%; in the assay on SK-MEL-5 melanoma, 104%. Besides, the growth in the assay with UACC-62 melanoma is 91.7%; in the assay with LOX IMVI melanoma, 91.6%; in the assay on SK-MEL-28 melanoma, 113%.
Take `CCCCCCCCCCCCCCCCCC[n+]1ccc2c(C)c3c(c(C)c2c1)c1cc(O)ccc1n3CC`: the growth with HCT-15 colon was 48.8%; in the assay on HT29 colon it was 17.2%; in the assay with SNB-75 CNS it was 24.5%; in the assay on SNB-19 CNS it was 5.25% (active); in the assay with U251 CNS, -34.9% (active); in the assay with SK-MEL-5 melanoma, -94.2% (active). For the same molecule, the growth in the assay with UACC-62 melanoma was -11.8% (active); in the assay with LOX IMVI melanoma, 20.6%; in the assay on SK-MEL-28 melanoma, 7.4% (active).
Turning to `COc1cc(-c2nn(-c3cccc(NC(=O)NCCNC(=O)c4ccccc4)c3)cc2-c2ccncc2)ccc1Cl`, the growth was 9.91% (active) in the assay on HCT-15 colon; 5.63% (active) in the assay with HT29 colon; 33.4% in the assay on SNB-75 CNS; 35.3% in the assay on SNB-19 CNS; 25.3% in the assay on U251 CNS; -72.7% (active) with SK-MEL-5 melanoma. In addition, the growth was 21.9% in the assay with UACC-62 melanoma, 2.52% (active) in the assay with LOX IMVI melanoma and 7.24% (active) in the assay on SK-MEL-28 melanoma.
Turning to `CC(C)(C)OC(=O)N1CCc2c(sc3ncnc(N/N=C/c4cccc(Br)c4)c23)C1`, the growth in the assay with HCT-15 colon was 18.8%; with HT29 colon, 47.7%; with SNB-75 CNS, 67.6%; in the assay on SNB-19 CNS, 64.7%; in the assay with U251 CNS, 51%; with SK-MEL-5 melanoma it was 44.1%. Moreover, the growth was 43% in the assay with UACC-62 melanoma, 33.1% in the assay with LOX IMVI melanoma and 75.2% in the assay on SK-MEL-28 melanoma.
As to `Fc1ccc2[nH]cc(-c3nc(-c4ccsc4)cs3)c2c1`, the growth was 91.4% in the assay on HCT-15 colon; 100% in the assay with HT29 colon; 92.2% in the assay with SNB-75 CNS; 109% in the assay with SNB-19 CNS; 93.7% in the assay on U251 CNS; 89.2% with SK-MEL-5 melanoma. Also, the growth in the assay with UACC-62 melanoma is 88.5%; in the assay with LOX IMVI melanoma it was 86.7%; in the assay with SK-MEL-28 melanoma, 108%.
Take `Nc1nc(-c2cccnc2)nc2c1sc(=S)n2-c1ccccc1`: the growth in the assay with HCT-15 colon is 104%; in the assay on HT29 colon, 94.6%; with SNB-75 CNS, 94.9%; in the assay on SNB-19 CNS, 95%; in the assay with U251 CNS, 88.2%; with SK-MEL-5 melanoma, 98.6%. In addition, the figures for the growth in the assay on UACC-62 melanoma, in the assay with LOX IMVI melanoma and with SK-MEL-28 melanoma were 101%, 93.7% and 116%, respectively.
